According to PubChem BioAssay (NCATS):
Values joined by “and” are separate entries in the source; they are usually repeats but may differ in a detail not shown here. Identical values can stand only once. Results filed as inconclusive are left out. Active and inactive are the calls of the source. Unless noted, the call rests on the fitted dose curve; in most records, active means well fitted curve in the direction sought with a large enough effect; inconclusive means small, poorly fitted or top-dose-only effect, or another doubt; inactive means no such curve, though single readings can be large; an effect the other way counts as inactive or inconclusive.

Columns and labels:
[1] = Cell Viability - BJ (AID 421; calls by dose curve;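 further: potency means the concentration at half of the fitted maximal effect; cells exposed to compound for 40 hours at 37 °C before readout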); details: BJ fibroblast viability, qHTS
How it was run: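 Luminescent ATP signal (CellTiter-Glo, 20 min at room temperature) served as the read-out of viable BJ cells after 40 hours of compound treatment. Responses were scaled between DMSO and 100 uM tamoxifen, and AC50 values were obtained by Hill modeling.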

[2] = Cell Viability - HepG2 (AID 433; calls by dose curve;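 further: potency means the concentration at half of the fitted maximal effect; potency for ATP loss meaning cytotoxicity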); details: qHTS
How it was run: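 HepG2 hepatocellular carcinoma cells (1500/well) were treated with compounds for 40 h at 37 °C in complete medium; intracellular ATP was read by CellTiter-Glo luminescence. Data were normalized to DMSO and 100 uM tamoxifen, and AC50 came from Hill fits.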

[3] = Cell Viability - MRC5 (AID 434; calls by dose curve;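 further: potency means the concentration at half of the fitted maximal effect; potency reflects cytotoxicity seen as loss of intracellular ATP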); details: MRC5 lung fibroblast viability, qHTS
How it was run: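 qHTS cytotoxicity in human lung fibroblast MRC5 cells; 40 hr treatment, 37 °C; cellular ATP by luciferase luminescence; DMSO = 0%, 100 uM tamoxifen = 100% inhibition; Hill-fit AC50.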

[4] = Cell Viability - SK-N-SH (AID 435; calls by dose curve;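 further: potency means the concentration at half of the fitted maximal effect; compound exposure lasted 40 h at 37 °C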); details: SK-N-SH neuroblastoma cell viability qHTS
How it was run: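 SK-N-SH human neuroblastoma cells (1500/well) were exposed to compounds in complete medium for 40 h at 37 °C, and intracellular ATP was then measured by CellTiter-Glo luminescence. AC50 was taken from Hill fits, normalized to DMSO and 100 uM tamoxifen.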

[5] = molecular target: Mitogen-activated protein kinase 10 (Mus musculus) (UniProt Q61831); assay: JNK3 AlphaScreen Assay (AID 530; active means well fitted curve in either direction with a large enough effect, not every such curve was filed as active;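 further: kinase came from lysate of stimulated human HepG2 cells; signal reports phosphorylation of biotinylated GST-cJun 1-79 at Ser73 with 10 µM ATP; on the % scale 0 is the no-effect control and ±100 the full control effect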); details: JNK3 lysate, c-Jun phosphorylation; series mostly up to 57.1 µM
How it was run: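 Compound titrations were preincubated 15 minutes at room temperature with substrate, antibody and pre-activated JNK3-containing HepG2 lysate. Reactions were started with 10 uM ATP and stopped with EDTA-containing bead buffer for AlphaScreen detection.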

[6] = Cell Viability - N2a (AID 540); details: N2a mouse neuroblastoma cell viability; at 92.2 µM (top of the series);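 further: plate controls were DMSO alone for no effect and tamoxifen control for full effect; nearly all actives have a fitted effect of over 45% in size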
How it was run: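 Luminescent ATP signal (CellTiter-Glo, 20 min at room temperature) served as the viability read-out after N2a cells were treated with compounds for 40 hours at 37 °C. Concentration-response data were fitted to the Hill equation for AC50.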

[7] = Cell Viability - HUV-EC-C (AID 542); details: HUV-EC-C endothelial cell viability, qHTS; series mostly up to 92.2 µM; further: on the % scale 0 is the no-effect control and ±100 the full control effect; nearly all actives have a fitted effect of over 35% in size
How it was run: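 qHTS cytotoxicity: HUV-EC-C, 1000 cells/well, 5 hr settle, compound 40 hr 37 °C, CellTiter-Glo, luminescence. AC50 via Hill equation.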

[8] = Cell Viability - SH-SY5Y (AID 544); details: SH-SY5Y neuroblastoma cell viability; viability change, negative = cytotoxic: at 92.2 µM (top of the series); further: nearly all actives have a fitted effect of over 55% in size
How it was run: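 Luminescent ATP read-out (CellTiter-Glo) measures loss of viable SH-SY5Y neuroblastoma cells after 40 hr compound exposure at 37 °C. AC50 values derive from standard Hill modelling of qHTS concentration-response data.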

[9] = Cell Viability - Renal Proximal Tubule (AID 545); details: renal proximal tubule cells viability; at 91.7 µM (top of the series), primary cells of rat origin unless noted; further: nearly all actives have a fitted effect of over 40% in size
How it was run: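 Primary rat renal proximal tubule cells (1000/well) were treated with compounds for 40 hr at 37 °C in complete medium. Intracellular ATP was measured by CellTiter-Glo luminescence, and AC50 values came from Hill-equation fits of concentration-response data.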

[10] = Cell Viability - Mesenchymal (AID 546); details: mesenchymal cells viability, qHTS; series mostly up to 91.7 µM;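 further: cells exposed to compound for 40 hours before reading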
How it was run: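 AC50 values reflect the drop in intracellular ATP in a human kidney mesenchymal line derived from normal glomeruli. Treatment lasts 40 hr at 37 °C in complete medium, and the signal comes from CellTiter-Glo luminescence.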

[11] = Cellular Toxicity (caspase-3) Jurkat (AID 655); details: Jurkat caspase-3 activation, luminescence, DMSO = 0%, tamoxifen = 100%; at 92.2 µM (top of the series);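 further: cells exposed to compound for 16 h at 37 °C before reading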
How it was run: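 Jurkat cells (5000/well) in complete medium were treated with compounds for 16 hr at 37 °C, then Caspase-Glo 3/7 luminescence was read after 20 min at room temperature. Data normalized to DMSO (basal) and 100 uM tamoxifen (100%); AC50 from Hill fit.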

[12] = Cellular Toxicity (caspase-3) SHSY5Y (AID 657); details: SH-SY5Y caspase-3 activation, DMSO zero, 10 µM staurosporine = 100%; series mostly up to 91.7 µM;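 further: cells exposed to compound for 16 hours at 37 °C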
How it was run: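 SH-SY5Y human neuroblastoma cells (1500/well) were treated with compounds for 16 h at 37 °C, then Caspase-Glo 3/7 luminescence was read after 1 h at room temperature. Data normalized to DMSO and 10 uM staurosporine; AC50 from Hill fits.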

[13] = Cellular Toxicity (caspase-3) BJ (AID 658); details: BJ fibroblasts, luminescence, normalized: DMSO 0%, staurosporine 100%; series mostly up to 91.7 µM;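 further: cells exposed to compound for 16 hours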
How it was run: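 Readout: Caspase-Glo 3/7 luminescence increase in BJ cells after 16 hr treatment at 37 °C. Staurosporine and tamoxifen served as positive controls; AC50 values came from Hill modelling of data normalized to DMSO and 10 uM staurosporine.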

[14] = Cellular Toxicity (caspase-3) MRC-5 (AID 659); details: MRC-5 cells, luminescence, normalized: DMSO 0%, 10 µM staurosporine 100%; series mostly up to 91.7 µM
How it was run: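 Concentration-dependent caspase 3/7 activation is measured in human normal lung fibroblasts (MRC-5) following 16-hour treatment. AC50 values come from standard Hill-equation modeling of luminescence normalized to DMSO and 10 uM staurosporine.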

[15] = Cellular Toxicity (caspase-3) Mesangial (AID 660); details: mesangial cells, normalized: DMSO 0%, 100 µM tamoxifen 100%; series mostly up to 91.7 µM;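 further: combined caspase 3 and 7 activity read by Caspase-Glo luminescence; cells exposed to compound for 16 h before the caspase read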
How it was run: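 Mesangial cells, 1000/well, 5 h settle at 37 °C; compound 16 h, 37 °C; Caspase-Glo 3/7 reagent 20 min RT; luminescence. Norm.: DMSO = 0%, tamoxifen 100 uM = 100%. AC50, Hill fit.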

[16] = Cellular Toxicity (caspase-3) SK-N-SH (AID 661); details: SK-N-SH caspase-3 activation, qHTS, DMSO as zero, staurosporine as full; series mostly up to 91.7 µM;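 further: cells exposed to compound for 16 hours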
How it was run: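 Human neuroblastoma SK-N-SH, 1500 cells/well, 5 hr pre-incubation, then compound 16 hr, 37 °C. Caspase-Glo 3/7 reagent, 1 hr RT, luminescence. Norm. to DMSO/10 uM staurosporine; Hill-fit AC50.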

[17] = Cellular Toxicity (caspase-3) Renal Proximal Tubule (AID 667); details: renal proximal tubule cells; at 91.7 µM (top of the series), primary cells freshly taken from rat, solvent-only wells 0%, staurosporine 100% unless noted;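 further: cells exposed to compound for 16 hours at 37 °C before detection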
How it was run: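 Primary rat proximal tubule cells, 1000/well, 5 h plating at 37 °C, then compound 16 h at 37 °C. Caspase-Glo 3/7 reagent, 1 h RT, luminescence. Normalized to DMSO (basal) and 10 uM staurosporine (100%); Hill-fit AC50.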

[18] = qHTS Assay for Identification of Small Molecule Inducers of Hypoxia Response (AID 2120; active means well fitted curve in the direction sought with a large enough effect in the signal ratio, with a control signal flat, not every such curve was filed as active; the % refers to the signal ratio; further: 0% is about no effect); details: hypoxia response reporter cells, beta-lactamase ratio readout; series mostly up to 104 µM
How it was run: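 ME-180 HRE-bla cells plated in Opti-MEM/0.5% dialyzed FBS, rested 4-5 h, then dosed with compound titrations by pin tool. After 17 h at 37 degrees C, CCF4 dye loaded 2.5 h at RT; 460/530 nm ratio gave %Activity and AC50.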

[19] = qHTS assay for small molecule disruptors of the mitochondrial membrane potential - 5 hr assay (AID 651755; calls by dose curve; further: nearly all actives have a fitted effect of over 40% in size; further: potency means the concentration at half of the fitted maximal effect); details: JC-1-type ratio dye; series mostly up to 92.2 µM
How it was run: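 HepG2, 2,000 cells/well, overnight attach; cpd or DMSO 5 hr, 37C/5% CO2; Mito-MPS 30 min 37C; fluor 490/535 + 540/590 nm.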

[20] = molecular target: Peroxisome proliferator-activated receptor alpha (Homo sapiens) (UniProt Q07869); assay: qHTS assay for small molecule agonists of the peroxisome proliferator-activated receptor alpha (PPARalpha) signaling pathway (AID 651778); details: PathHunter PPARalpha complementation, chemiluminescence, 6 h; hits give high values; further: % of control where 0% means no effect
Peroxisome proliferator-activated receptor alpha (Homo sapiens), sequence (Q07869 whole entry, looked up): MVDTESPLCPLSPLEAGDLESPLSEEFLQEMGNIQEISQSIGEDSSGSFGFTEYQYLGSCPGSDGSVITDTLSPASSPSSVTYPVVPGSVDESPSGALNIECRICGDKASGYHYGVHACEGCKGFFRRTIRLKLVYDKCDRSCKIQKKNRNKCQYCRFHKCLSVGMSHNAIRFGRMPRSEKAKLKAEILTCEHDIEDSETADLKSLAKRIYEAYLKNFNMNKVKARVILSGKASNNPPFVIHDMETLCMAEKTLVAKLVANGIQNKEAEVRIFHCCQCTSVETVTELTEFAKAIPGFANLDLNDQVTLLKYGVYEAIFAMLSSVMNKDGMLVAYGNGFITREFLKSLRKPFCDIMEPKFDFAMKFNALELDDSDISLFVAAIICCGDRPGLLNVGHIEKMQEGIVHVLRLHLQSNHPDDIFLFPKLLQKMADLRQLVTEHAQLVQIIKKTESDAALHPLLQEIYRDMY
How it was run: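 Chemiluminescence from complemented enzyme reported PPARalpha activation in cells after 6 hr of compound treatment at 37 C. The detection reagent was incubated for 60 min at room temperature, and compounds were scored as agonists.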

S=C=Nc1cccc2ccccc12
inactive: Potency [1] > 92 µM | Potency [2] > 92 µM | Potency [3] > 92 µM | Potency [4] > 92 µM | outcome [5] | activity change, negative = cytotoxicity [6] 6.83% | Potency [7] | Potency [8] | activity change, negative = cytotoxicity [9] 4.87% | outcome [10] | caspase-3 activation [11] 1.77% | outcome [12] | outcome [13] | outcome [14] | outcome [15] | outcome [16] | caspase-3 activation [17] -4.28% | outcome [18] | Potency [19] | max response [20] 5.47%

O=C(Cl)C(Cl)(Cl)Cl
inactive: Potency [1] > 92 µM | Potency [2] > 92 µM | Potency [3] > 92 µM | Potency [4] > 92 µM | outcome [5] | activity change, negative = cytotoxicity [6] 4.93% | Potency [7] | Potency [8] | activity change, negative = cytotoxicity [9] 0.33% | outcome [10] | caspase-3 activation [11] 3.49% | outcome [12] | outcome [13] | outcome [14] | outcome [15] | outcome [16] | caspase-3 activation [17] -1.87% | outcome [18] | Potency [19] | max response [20] -1.02%

C=C(Cl)Cl
inactive: Potency [1] > 92 µM | Potency [2] > 92 µM | Potency [3] > 92 µM | Potency [4] > 92 µM | outcome [5] | activity change, negative = cytotoxicity [6] 3.46% | Potency [7] | Potency [8] | activity change, negative = cytotoxicity [9] -2.22% | outcome [10] | caspase-3 activation [11] 0.59% | outcome [12] | outcome [13] | outcome [14] | outcome [15] | outcome [16] | caspase-3 activation [17] 1.42% | outcome [18] | Potency [19] | max response [20] -2.47%

Clc1ccc2ccccc2c1
inactive: Potency [1] > 92 µM | Potency [2] > 92 µM | Potency [3] > 92 µM | Potency [4] > 92 µM | outcome [5] | activity change, negative = cytotoxicity [6] 3.7% | Potency [7] | Potency [8] | activity change, negative = cytotoxicity [9] -5.07% | outcome [10] | caspase-3 activation [11] 0.888% | outcome [12] | outcome [13] | outcome [14] | outcome [15] | outcome [16] | caspase-3 activation [17] 7.88% | outcome [18] | Potency [19] | max response [20] 0.9%

C=CC(=C)C
inactive: Potency [1] > 92 µM | Potency [2] > 92 µM | Potency [3] > 92 µM | Potency [4] > 92 µM | outcome [5] | activity change, negative = cytotoxicity [6] 4.7% | Potency [7] | Potency [8] | activity change, negative = cytotoxicity [9] 5.45% | outcome [10] | caspase-3 activation [11] 0.843% | outcome [12] | outcome [13] | outcome [14] | outcome [15] | outcome [16] | caspase-3 activation [17] -6.39% | outcome [18] | Potency [19] | max response [20] 4.78%

CC(O)CCl (stereo not given)
inactive: Potency [1] > 92 µM | Potency [2] > 92 µM | Potency [3] > 92 µM | Potency [4] > 92 µM | outcome [5] | activity change, negative = cytotoxicity [6] 5.86% | Potency [7] | Potency [8] | activity change, negative = cytotoxicity [9] -0.642% | outcome [10] | caspase-3 activation [11] 1.88% | outcome [12] | outcome [13] | outcome [14] | outcome [15] | outcome [16] | caspase-3 activation [17] 7.82% | outcome [18] | Potency [19] | max response [20] -0.405% and -1.63%

CCOc1ccc(N)cc1
inactive: Potency [1] > 92 µM | Potency [2] > 92 µM | Potency [3] > 92 µM | Potency [4] > 92 µM | outcome [5] | activity change, negative = cytotoxicity [6] -4.95% | Potency [7] | Potency [8] | activity change, negative = cytotoxicity [9] -1.23% | outcome [10] | caspase-3 activation [11] -0.901% | outcome [12] | outcome [13] | outcome [14] | outcome [15] | outcome [16] | caspase-3 activation [17] -17.4% | outcome [18] | Potency [19] | max response [20] 3.04%

CCCCCCCC(=O)Cl
inactive: Potency [1] > 92 µM | Potency [2] > 92 µM | Potency [3] > 92 µM | Potency [4] > 92 µM | outcome [5] | activity change, negative = cytotoxicity [6] 1.92% | Potency [7] | Potency [8] | activity change, negative = cytotoxicity [9] -1.44% | outcome [10] | caspase-3 activation [11] -0.927% | outcome [12] | outcome [13] | outcome [14] | outcome [15] | outcome [16] | caspase-3 activation [17] 8.29% | outcome [18] | Potency [19] | max response [20] 1.85%

O=C=NC1CCCCC1
inactive: Potency [1] > 92 µM | Potency [2] > 92 µM | Potency [3] > 92 µM | Potency [4] > 92 µM | outcome [5] | activity change, negative = cytotoxicity [6] -6.26% and 7.73% | Potency [7] | Potency [8] | activity change, negative = cytotoxicity [9] -5.86% and -0.993% | outcome [10] | caspase-3 activation [11] -0.599% and -1.26% | outcome [12] | outcome [13] | outcome [14] | outcome [15] | outcome [16] | caspase-3 activation [17] 5.04% and -5.65% | outcome [18] | Potency [19] | max response [20] 0.341% and -3.39%

CC(C)(c1ccccc1)c1ccc(O)cc1
inactive: Potency [1] > 92 µM | Potency [2] > 92 µM | Potency [3] > 92 µM | Potency [4] > 92 µM | outcome [5] | activity change, negative = cytotoxicity [6] -9.3% | Potency [7] | Potency [8] | activity change, negative = cytotoxicity [9] -9.32% | outcome [10] | caspase-3 activation [11] 11.6% | outcome [12] | outcome [13] | outcome [14] | outcome [15] | outcome [16] | caspase-3 activation [17] 4.59% | outcome [18] | max response [20] -2.53% and 0.007%
active: Potency [19] 33.5 µM
